Inconclusive results are not listed. Values without a mark were called inactive. Active and inactive are the calls of the source. Calls follow the shape of the dose curve; as a rule, active = well fitted inhibition curve with a large enough effect; inconclusive = small, poorly fitted or top-dose-only effect; inactive = no such curve, though single readings can be large or run the other way.
% is scaled to controls: 0 for no effect and ±100 for the full control effect; potency is read from the fitted curve at half-maximal effect.

Sequence of Cytochrome P450 2C9 (Homo sapiens) (P11712 whole entry, looked up): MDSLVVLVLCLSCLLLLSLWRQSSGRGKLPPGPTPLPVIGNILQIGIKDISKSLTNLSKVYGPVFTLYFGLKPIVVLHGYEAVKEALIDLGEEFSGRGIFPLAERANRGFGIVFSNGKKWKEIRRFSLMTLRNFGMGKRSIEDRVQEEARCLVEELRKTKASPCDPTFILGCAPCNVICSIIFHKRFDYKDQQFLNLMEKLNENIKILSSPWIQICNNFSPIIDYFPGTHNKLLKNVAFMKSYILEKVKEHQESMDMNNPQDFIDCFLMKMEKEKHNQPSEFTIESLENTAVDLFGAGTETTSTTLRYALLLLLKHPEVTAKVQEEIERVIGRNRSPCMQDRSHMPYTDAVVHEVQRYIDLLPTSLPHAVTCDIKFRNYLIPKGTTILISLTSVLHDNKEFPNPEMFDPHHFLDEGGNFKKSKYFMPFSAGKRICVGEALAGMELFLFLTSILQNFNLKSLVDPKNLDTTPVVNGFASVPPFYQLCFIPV

This test concerns the target Cytochrome P450 2C9 (Homo sapiens) (UniProt P11712). Put plainly: qHTS Assay for Inhibitors and Substrates of Cytochrome P450 2C9 (AID 883). Also: nearly all actives have a fitted effect of over 60% in size. Particulars: recombinant CYP2C9, luciferin-H luminescence, 60 min; series mostly up to 11.4 µM; activity change, negative = inhibition: at the top concentration. As for the experimental part:
NIH Molecular Libraries Screening Centers Network [MLSCN] NIH Chemical Genomics Center [NCGC] MLSCN Grant: None NCGC Assay Overview: The P450 gene superfamily is involved in the metabolism and clearance of xenobiotics. This assay used human CYP2C9 to measure the hydroxylation of deoxyluciferin (Luciferin-H; P450 Glo-Buffer) to luciferin. The luciferin is then measured by luminescence after the addition of a luciferase detection reagent. Luciferin-H concentration in the assay was equal to its Michaelis constant KM for CYP2C9. Inhibitors and some substrates limit the production of luciferin, and decrease measured luminescence.
NCGC Assay Protocol Summary: Two uL of enzyme and substrate mix (final concentrations: 10nM CYP2C9, 100uM Luciferin-H, 25mM KPO4) were dispensed into a white, solid bottom 1536-well microtiter plate. 23nL of compound was transferred by a pin tool. The plate was incubated at 37C for 10 min. Two uL of an NADPH regeneration solution (Promega supplied reagent) was dispensed and the reaction was allowed to continue for 60 min at 37C. Then the reaction was stopped by reconstituted P450 Glo-Buffer. After another 20 min of incubation the plate was read on the ViewLux (Perkin Elmer) at 60 sec exposure and 2x2 binning. This protocol was carried out with Promega-Glo reagents and further information can be found at http://www.promega.com/tbs/tb325/tb325.pdf. Data were normalized to the to AC100 inhibition (57uM sulphaphenazole). Keywords: P450, CYP2C9, Luciferase, MLSMR, MLSCN, NIH Roadmap, qHTS, NCGC
Background: Quantitative high-throughput screening tests each substance at several concentrations.
As to `COc1ccc(OCC2Cc3c(-c4ccccc4)nc4c(c3CO2)CN(CCOc2ccccc2)CC4)cc1` (stereo not given), the “activity change, negative = inhibition” value is -27.3%.

Turning to `COC(=O)NC(/C=C/c1ccccc1)[C@]1(C(C)=O)CCCC1=O` (stereo not given in full), the “activity change, negative = inhibition” value was 17.5%.

For `CC12C=C(/C=C/CCc3ccco3)C(C)(C1)C(CCc1ccco1)CC2=O` (stereo not given), the “activity change, negative = inhibition” value was 14.4%.

With `C#CC(C)OC(=O)c1nnc2c3ccccc3n(COC)c2n1` (stereo not given), the “activity change, negative = inhibition” value is -18.4%.

`CO[C@H]1COC(=O)C/C=C\[C@@H](C)COC(=O)[C@H]2CCCN2C(=O)C/C=C\[C@H]1C`: the “activity change, negative = inhibition” value is 30.6%.

As for `COc1ccc(OC2C(O)COC2/C=C/C#Cc2ccccc2)cc1` (stereo not given), the “activity change, negative = inhibition” value was 6.45%.

Take `COC(=O)C1=C(C)N(Cc2ccccc2)[C@]23O[C@](C(=O)OC)(C(=O)N2C1c1ccccc1)C(C(=O)OC)=C3C(=O)OC` (stereo not given in full): the “activity change, negative = inhibition” value was -29.7%.

On to `COc1ccc(O[C@H]2C=C[C@@H](c3ccccc3)O[C@H]2COC(=O)N2CCCCC2)cc1`, for which the Potency is 2.51 µM (active).

With `O=C1C[C@@H](O)[C@@H](O)[C@H]2[C@@H]3C(=O)N(Cc4ccccc4)C(=O)[C@@H]3CC[C@H]12`, the “activity change, negative = inhibition” value was 35.7%.

For `COC(=O)[C@@]1(Cc2ccccc2)[C@H]2c3cc(C(=O)N4CCCC4)n(CCN4CNCC4=O)c3C[C@H]2CN1C(=O)c1ccccc1`, the Potency is 2 µM (active).

On to `CCOC(=O)N/N=C1/C[C@@H](O)[C@@H](O)[C@@H]2[C@@H]3C(=O)N(c4cccc(Oc5ccccc5)c4)C(=O)[C@H]3CC[C@@H]12`, for which the “activity change, negative = inhibition” value was 30.8%.

In the case of `CC1Cc2c(-c3ccccc3)nc3c(c2CO1)CN(CCOc1ccccc1)CC3` (stereo not given), the “activity change, negative = inhibition” value was 18.5%.

On to `COC(=O)NC(c1cccc(F)c1)[C@]1(C(C)=O)CCCC1=O` (stereo not given in full), for which the “activity change, negative = inhibition” value was 35.2%.

Take `CCOC(=O)OCC1OC(C#Cc2ccc(C)cc2C)C=CC1OC(=O)OCC` (stereo not given): the “activity change, negative = inhibition” value is -22.1%.

As to `CCOC(=O)[C@]1(C(/C=C/c2ccco2)NC(=O)OC)CCCC1=O` (stereo not given in full), the “activity change, negative = inhibition” value is -3.56%.

For `C=CCOC(=O)C(C(C)=O)C(NC(=O)OC)c1ccc(F)cc1` (stereo not given), the “activity change, negative = inhibition” value was 17.1%.

As for `CC(C)CN1CCc2nc(-c3ccccc3)c3c(c2C1)COC(C)C3` (stereo not given), the “activity change, negative = inhibition” value was 24.1%.

Regarding `COC1(C#CC2C=CC(OC(C)=O)C(COC(C)=O)O2)CCCCC1` (stereo not given), the “activity change, negative = inhibition” value was 17.7%.

On to `CCCCOC(OCCCC)[C@H](O)CSc1ccc2ccccc2c1`, for which the Potency is 2 µM (active).

For the compound `COC(=O)C/C=C/C(C)C(OCc1cccc(Br)c1)C(C)C(OC)C1CCCCC1` (stereo not given), the Potency is 2.51 µM (active).

`COc1ccc(OC2C=CC(c3ccccc3)OC2CO)c(C(C)=O)c1` (stereo not given): the “activity change, negative = inhibition” value was 36%.

For `COc1cccc([C@@H]2Oc3ccc(Br)cc3C(=O)[C@H]2O)c1`, the Potency was 2.51 µM (active).

Regarding `COC(=O)[C@@]1(Cc2ccc(OC)cc2)[C@H]2c3cc(C(=O)N4CCCC4)n(CCCNc4ncc(C(F)(F)F)cc4Cl)c3C[C@H]2CN1C(=O)c1ccccc1`, the Potency is 7.94 µM (active).

As for `COc1cc(C2NC(C(=O)O)Cc3c2[nH]c2ccccc32)cc(OC)c1OC` (stereo not given), the “activity change, negative = inhibition” value was 21.1%.

For `COC(=O)NC(CC(C)=O)c1cccs1` (stereo not given), the “activity change, negative = inhibition” value is 4.71%.

Take `C/C=C/C1Oc2ccc(OC)cc2N2C(=O)C(C)C(OCOC)C12` (stereo not given): the “activity change, negative = inhibition” value is -29.8%.

For the compound `CC(C)CO/N=C1/[C@H]2O[C@@H]2[C@@H](O)[C@H]2[C@H]1CCn1c(=O)n(-c3ccccc3)c(=O)n12`, the “activity change, negative = inhibition” value is 36.9%.

Regarding `COC(=O)NC(CC(C)=O)c1ccc(F)cc1` (stereo not given), the “activity change, negative = inhibition” value was 15.8%.

Take `O=C(/C=N/O)NCCCCNC(=O)/C=N/O`: the “activity change, negative = inhibition” value is 2.1%.

For the compound `C=CCOC(=O)C(C(C)=O)C(NC(=O)OC)c1ccccc1` (stereo not given), the “activity change, negative = inhibition” value was -6.26%.

Consider `COC(=O)N1CCc2cc(OC)c(OC)cc2C1Cc1ccc(OC)cc1` (stereo not given), for which the “activity change, negative = inhibition” value was 4.39%.

For `OCC1OC(c2ccccc2)C=CC1Oc1ccc(C2CCCC2)cc1` (stereo not given), the “activity change, negative = inhibition” value was 13.4%.

As to `COC(=O)NC(CC(C)=O)c1ccco1` (stereo not given), the “activity change, negative = inhibition” value is 21.2%.

Consider `CCCCC1CN2C(CCC(C)C2c2ccc(Br)cc2)C(=O)O1` (stereo not given), for which the Potency entry was “inactive”.

On to `COC(=O)NC(CC(C)=O)c1cccc(C(F)(F)F)c1` (stereo not given), for which the “activity change, negative = inhibition” value is 7.76%.

Consider `CCCCCCC#CC1C=CC(OC(=O)OCC)C(COC(=O)OCC)O1` (stereo not given), for which the “activity change, negative = inhibition” value is -5.59%.

For the compound `CCCCCCC#CC1C=CC(Oc2ccc(C=O)cc2)C(CO)O1` (stereo not given), the “activity change, negative = inhibition” value was -21.1%.

With `CC(C)CC1OCCC=CC1C` (stereo not given), the “activity change, negative = inhibition” value is 8.14%.

Regarding `CCCCCCC/C=C/C1=CC2(C)CC1(C)C(CCCCCCC)CC2=O` (stereo not given), the “activity change, negative = inhibition” value is 20.8%.

As for `CC#CCOCC/C=C1/c2ccccc2C(OC)C1C` (stereo not given), the “activity change, negative = inhibition” value was 13.5%.

The values are drawn from PubChem BioAssay (NCATS).
